14 compounds from the supplement of paper PMC6522484 can be followed below.

SMILES strings stand for the structures. ± gives the standard deviation of the averaged measurements.

For assay [1], the system named is DLD1. Put plainly: cell viability (CellTiter-Glo) relative to plate median (fraction of plate median); higher = more viable cells. The note with it: 5 µM; treatment time 24 h; reporter: 7TFP. In outline:
(§1)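 For this screen, colorectal cancer cell lines carrying stable lentiviral TCF/Wnt firefly luciferase reporters, either 7TFP or TCF4/Wnt, were seeded into 384-well plates. A day's wait of 24 h preceded addition of library compounds at a final 5 µM, which stayed on the cells for 24 h. Firefly luciferase or CellTiterGlo luminescence, read on parallel plates, was normalised to the plate median per well, and the reported value is the mean of two independent replicates.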
In general terms: In ATP-based viability assays light output follows the ATP content of the culture.

The test system of assay [2] is HCT116. Described as above. The note with it: 5 µM; treatment time 24 h; reporter: TCF4/Wnt. An outline of the steps: as §1
Assay [3] concerns SW480. The assay is described as above. The note with it: 5 µM; treatment time 24 h; reporter: 7TFP. In outline: as §1
In assay [4] the test system is DLD1. As to the kind of experiment: TCF/Wnt firefly luciferase reporter signal relative to plate median (fraction of plate median); higher = higher Wnt reporter signal. The note with it: 5 µM; treatment time 24 h; reporter: 7TFP. An outline of the steps:
as §1
Background: In a reporter assay the amount or activity of a reporter protein is the signal.

In assay [5] the test system is SW480. The assay is described as above. As to conditions: 5 µM; treatment time 24 h; reporter: 7TFP. An outline of the steps:
as §1

Consider `CN1CCN(CC(=O)N2c3ccccc3C(=O)Nc3cccnc32)CC1`, for which the cell viability worked out at 0.944 ± 0.022 in assay [1], 1 ± 0.067 in assay [2] and 0.9405 ± 0.0035 in assay [3]. Also, the “TCF/Wnt firefly luciferase reporter signal” value in assay [4] came to 0.796 ± 0.014; in assay [5], 0.813 ± 0.0099.

As to `COc1cc(/C=C/C(=O)O)ccc1O` [Ferulic acid (Biofocus)], the cell viability in assay [1] came to 0.923 ± 0.17; in assay [2], 1.05 ± 0.028; in assay [3], 1.02 ± 0.014. For the same compound, the entries for the “TCF/Wnt firefly luciferase reporter signal” value in assay [4] and in assay [5] were 0.962 ± 0.012 and 1.04 ± 0.069, respectively.

`COc1ccc(C(=O)/C=C/c2ccccc2)cc1`: the figures for the cell viability in assay [1], in assay [2] and in assay [3] were 0.964 ± 0.0028, 0.977 ± 0.0085 and 0.972 ± 0.069, respectively. The “TCF/Wnt firefly luciferase reporter signal” value stood at 0.936 ± 0.04 in assay [4] and 0.944 ± 0.15 in assay [5].

`O=C1CCC(N2C(=O)c3ccccc3C2=O)C(=O)N1` (stereo not given): the cell viability in assay [1] is 0.939 ± 0.1; in assay [2], 0.972 ± 0.04; in assay [3] it was 0.953 ± 0.03. Also, the “TCF/Wnt firefly luciferase reporter signal” value in assay [4] was 1.23 ± 0.16; in assay [5], 0.887 ± 0.018.

As for `O=c1c(-c2ccc(O)cc2)coc2cc(O)ccc12`, the cell viability in assay [1] was 1.01; in assay [2], 0.9665 ± 0.0021; in assay [3], 0.902 ± 0.0042. For the same compound, the “TCF/Wnt firefly luciferase reporter signal” value in assay [4] turned out to be 0.978 ± 0.059; in assay [5] it was 0.971 ± 0.025.

For `CC(C)(C)NC[C@H](O)COc1cccc2c1CCCC2=O`, the cell viability turned out to be 0.99 ± 0.043 in assay [1], 1.03 ± 0.075 in assay [2] and 0.9555 ± 0.0035 in assay [3]. Further, the “TCF/Wnt firefly luciferase reporter signal” value in assay [4] was 0.886 ± 0.0085; in assay [5], 0.981 ± 0.084.

For `FC(F)(F)c1ccccc1-n1ccnc1`, the cell viability came out at 1.02 ± 0.04 in assay [1], 1.01 ± 0.017 in assay [2] and 1 ± 0.026 in assay [3]. The “TCF/Wnt firefly luciferase reporter signal” value in assay [4] came out at 1.03 ± 0.064; in assay [5] it was 0.912 ± 0.14.

`O=C1C[C@@H](c2ccc(O)cc2)Oc2cc(O)cc(O)c21`: the cell viability was 1.045 ± 0.0071 in assay [1], 1.055 ± 0.0071 in assay [2] and 1.03 in assay [3]. Besides, the “TCF/Wnt firefly luciferase reporter signal” value in assay [4] amounted to 1.015 ± 0.0071; in assay [5], 1.04 ± 0.021.

With `CC(C)=CCc1c2c(c3occ(-c4ccc(O)cc4)c(=O)c3c1O)C=CC(C)(C)O2`, the cell viability in assay [1] turned out to be 0.955 ± 0.093; in assay [2], 0.98 ± 0.028; in assay [3], 0.99 ± 0.015. Also, the “TCF/Wnt firefly luciferase reporter signal” value is 1.1 ± 0.099 in assay [4] and 0.914 ± 0.099 in assay [5].

For `Oc1ccc2c(c1)O[C@H](c1ccc(O)c(O)c1)[C@@H](O)C2`, the cell viability came to 1.07 ± 0.014 in assay [1], 1.04 ± 0.028 in assay [2] and 1.05 ± 0.096 in assay [3]. Also, the “TCF/Wnt firefly luciferase reporter signal” value was determined as 0.926 ± 0.058 in assay [4] and 0.9675 ± 0.005 in assay [5].

As for `C[N+]1(C)[C@@H]2CC[C@H]1C[C@@H](OC(=O)C(O)c1ccccc1)C2` (stereo not given in full), the cell viability in assay [1] worked out at 1.08 ± 0.035; in assay [2], 0.941 ± 0.079; in assay [3], 1.085 ± 0.0071. For the same compound, the entries for the “TCF/Wnt firefly luciferase reporter signal” value in assay [4] and in assay [5] were 1.1 ± 0.042 and 1.01 ± 0.15, respectively.

Take `CCCCC/C=C/CCC(=O)N[C@H]1[C@H](Oc2c3cc4cc2Oc2ccc(cc2Cl)[C@@H](O[C@@H]2O[C@H](CO)[C@@H](O)[C@H](O)[C@H]2NC(C)=O)[C@@H]2NC(=O)[C@H](NC(=O)[C@@H]4NC(=O)[C@H]4NC(=O)C(Cc5ccc(c(Cl)c5)O3)NC(=O)[C@H](N)c3ccc(O)c(c3)Oc3cc(O)cc4c3)c3ccc(O)c(c3)-c3c(OC4O[C@H](CO)[C@@H](O)[C@H](O)[C@@H]4O)cc(O)cc3[C@@H](C(=O)O)NC2=O)O[C@H](CO)[C@@H](O)[C@@H]1O` (stereo not given in full) [TEICOPLANIN [A(2-1) shown]]: the values for the cell viability in assay [1], in assay [2] and in assay [3] were 1.04 ± 0.035, 1.01 ± 0.07 and 1.02 ± 0.083, respectively. The “TCF/Wnt firefly luciferase reporter signal” value was determined as 0.971 ± 0.0071 in assay [4] and 1 ± 0.04 in assay [5].

`CC(C)CCCC(C)C1CCC2C3=CCC4CC(O)CCC4(C)C3CCC21C` (stereo not given): the results for the cell viability in assay [1], in assay [2] and in assay [3] were 1.05 ± 0.064, 1.07 ± 0.11 and 1.02 ± 0.043, respectively. The figures for the “TCF/Wnt firefly luciferase reporter signal” value in assay [4] and in assay [5] were 0.891 ± 0.083 and 0.897 ± 0.12, respectively.

As for `CNC(=C[N+](=O)[O-])NCCSCc1ccc(CN(C)C)o1`, the cell viability in assay [1] is 0.892 ± 0.018; in assay [2], 0.983 ± 0.024; in assay [3], 0.974 ± 0.011. Besides, the results for the “TCF/Wnt firefly luciferase reporter signal” value in assay [4] and in assay [5] were 0.998 ± 0.017 and 0.953 ± 0.016, respectively.
